Screening data (PubChem)
Compounds with a hit are over-represented: about 3.2% of the library has one in this group of screens.
EphB4 ephrin blk = EphB4-ephrin-B2 interaction antagonism; AID 720; actives 0.15% (n = 97,000); EphB4 LBD / TNYL-RAW-Alexa532 peptide, fluorescence polarization; P54760; inhibition, % at 7 µM;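 active = inhibition above the screen-wide mean inhibition plus 3 SD, cut at about 15% in these data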;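 also: 0% = DMSO wells and 100% = excess unlabeled TNYL-RAW peptide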
Target sequence (P54760 whole entry, looked up, the tested form may be a part): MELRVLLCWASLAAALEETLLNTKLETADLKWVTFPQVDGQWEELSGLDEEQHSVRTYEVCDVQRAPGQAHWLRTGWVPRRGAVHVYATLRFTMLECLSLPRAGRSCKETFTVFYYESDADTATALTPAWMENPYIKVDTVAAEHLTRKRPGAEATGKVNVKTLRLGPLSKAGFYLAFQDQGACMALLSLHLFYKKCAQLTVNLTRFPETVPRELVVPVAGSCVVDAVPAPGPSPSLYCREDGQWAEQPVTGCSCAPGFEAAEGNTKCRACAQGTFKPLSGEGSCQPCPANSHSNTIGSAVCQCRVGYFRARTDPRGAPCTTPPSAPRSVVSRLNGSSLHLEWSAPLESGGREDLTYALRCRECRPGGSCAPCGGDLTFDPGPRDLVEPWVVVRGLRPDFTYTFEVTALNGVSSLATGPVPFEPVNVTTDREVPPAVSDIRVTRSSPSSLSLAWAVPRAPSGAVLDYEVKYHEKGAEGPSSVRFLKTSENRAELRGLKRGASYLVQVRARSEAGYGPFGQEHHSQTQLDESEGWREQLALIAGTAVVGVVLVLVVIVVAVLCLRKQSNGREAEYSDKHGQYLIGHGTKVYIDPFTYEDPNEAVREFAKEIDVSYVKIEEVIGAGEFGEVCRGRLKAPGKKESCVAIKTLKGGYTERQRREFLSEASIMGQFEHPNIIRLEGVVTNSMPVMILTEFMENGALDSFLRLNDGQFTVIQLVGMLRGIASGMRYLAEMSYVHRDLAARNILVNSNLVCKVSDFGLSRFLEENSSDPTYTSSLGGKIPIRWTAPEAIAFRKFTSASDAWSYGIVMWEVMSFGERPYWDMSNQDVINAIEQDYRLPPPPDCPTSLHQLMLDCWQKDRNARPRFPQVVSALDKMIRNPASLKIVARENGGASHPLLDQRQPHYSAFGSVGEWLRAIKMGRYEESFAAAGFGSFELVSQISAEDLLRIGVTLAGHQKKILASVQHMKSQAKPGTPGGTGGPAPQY
MT1-MMP txn act = activates MT1-MMP transcription; HT1080 MT1-MMP promoter luciferase reporter, luminescence, overnight; stronger effect = higher value; activation factor at 10 µM; actives 0.16% (n = 86,000); AID 750;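 active = activation factor of at least 2 for MT1-MMP transcription at 10 µM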
ERb SRC1 inh = ER-beta (human) coactivator binding inhibition; actives 1.3% (n = 86,000); inhibition, % at 25.6 µM; AID 633; TR-FRET ER-beta LBD / SRC1-Cy5 peptide binding; receptor agonist-loaded with 1 µM estradiol; Q92731;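 active = compounds whose percent inhibition of the receptor-coactivator binding signal exceeds about 50% in the single-dose screen, limit read from the data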;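 also: 0% = receptor plus peptide wells without compound and 100% = peptide-only wells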
Calb biofilm kill = kills Candida albicans biofilms | C. albicans biofilm + clotrimazole, Alamar Blue | actives 0.14% (n = 85,000) | inhibition, % at 6 µM;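 active = inhibition above 20%; inactive = inhibition below 20%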;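 also: preformed 24 hr biofilms exposed to compound for 48 hr; 0% = biofilm without compound and 100% = blank killed by clotrimazole plus chlorhexidine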
ERa SRC1 inh = blocks coactivator binding to human estrogen receptor alpha. P03372. TR-FRET ER-alpha LBD / SRC-1 peptide, estradiol-bound. actives 1.7% (n = 86,000). inhibition, % at 25.6 µM; in the data active = inhibition above about 50%;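 also: 0% = receptor plus peptide control and 100% = peptide only without receptor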
ERa coact pot = ER-alpha (human) coactivator binding potentiation; P03372; TR-FRET ERalpha-LBD/SRC-Cy5 coactivator binding, 2 h; 100 = basal binding, no effect; coactivator binding (% of control), % at 25.6 µM; actives 1.3% (n = 86,000); in the data active = activity above about 200%;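 also: binding measured in presence of low estradiol as agonist stimulus; 0% = peptide alone without receptor and 100% = receptor with peptide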
Starred values were filed as active, the others as inactive; x = not tested or not shown; [ ] = remark or other dose.

SMILES	EphB4 ephrin blk	MT1-MMP txn act	ERb SRC1 inh	Calb biofilm kill	ERa SRC1 inh	ERa coact pot
O=C(Nc1nccs1)c1ccc2nccnc2c1	-0.1	1.3	59.7*	6.2	40.1	42.8
COc1ccc(/C=N/n2cc(-c3ccc(OC)cc3)nc2N)cc1	2.0	1.3	23.0	0.1	77.1*[fluorescence artefact?]	36.6
Cn1c(=O)c2nc(-c3ccc(Cl)cc3Cl)oc2c2ccccc21	x	1.2	44.7	2.6	58.8*[fluorescence artefact?]	131.6
CC1(C)Cc2c(sc(NC(=O)c3ccc(Br)o3)c2C#N)CO1	4.5	2.3*	-7.2	x	-3.9	112.2
Cc1ccc(C(=O)c2ccccc2C(=O)O)s1	-0.5	1.2	-10.1	6.2	-9.5	96.6
CCN(CC)C(=O)CSc1ncnc2c(-c3cccs3)nsc12	-2.5	1.3	50.9*[fluorescence artefact?]	10.0	50.7*[fluorescence artefact?]	177.0
C=CCc1ccc(OCCCCN2CC(C)OC(C)C2)c(OC)c1 (stereo not drawn)	-1.8	1.1	-4.1	1.2	0.5	113.4
COc1cccc(NC(=O)N2CCN(Cc3nc4ccccc4c(=O)[nH]3)CC2)c1	x	1.1	x	x	x	x
CC(C)(C)NC(=O)CSC(=Nc1ccc(F)cc1)NC#N	-5.3	1.1	-6.2	2.6	5.3	99.3
CCn1c(CCCNC(=O)c2ccc(F)cc2)nc2ccccc21	-3.1	x	6.9	2.7	-5.3	269.7*
COC(=O)[C@@H]1C[C@@H]2CC[C@@H](O)C[C@@H]2N1Cc1ccc(-c2ccccc2)cc1	x	1.1	x	x	x	x
O=C(OCC(=O)N1CCN(C(=O)c2ccco2)CC1)c1cc(-c2ccco2)nc2ccccc12	-2.8	1.1	89.2*	7.3	92.1*[fluorescence artefact?]	29.2
COc1ccc(CN2C(=O)c3cccnc3C2O)cc1 (stereo not drawn)	-4.3	1	8.1	6.1	-5.5	394.5*[fluorescence artefact?]
Cc1c(C(=O)N2CCN(c3ccccc3)CC2)sc2ncnc(N3CCC(C)CC3)c12	-1.5	x	x	x	x	x
CCc1nc2ccccc2c(C(=O)OCC(=O)NCCCN2CCCC2=O)c1C	-7.1	1.1	-10.5	3.6	-6.5	123.8
O=c1c2ccccc2nc(SCc2nc3ccccc3s2)n1Cc1ccco1	-2.8	1.1	2.4	5.3	2.9	162.5
COc1cccc(=O)c2c(C)n(C)c(C)c12	1.4	1.1	50.8*[fluorescence artefact?]	-4.9	37.5	71.9
CCOC(=O)c1c2c(c(=S)n(-c3ccccc3)c1N)CCC2	-1.7	0.9	6.7	4.4	7.9	86.7
CCCn1c2ccc(/C(C)=N\O)cc2c2cc(/C(C)=N/O)ccc21	-2.8	1.2	-17.0	8.9	-15.5	121.9
O=C(Cc1ccc(Cl)cc1Cl)OCC(=O)c1ccc[nH]1	12.8	x	x	x	x	x
Cc1nnc(Sc2nc(Sc3nnc(C)s3)nc(N3CCN(C)CC3)n2)s1	x	0.1	60.5*[fluorescence artefact?]	4.7	-13.7	110.6
Cc1sc2ncnc(SCC#N)c2c1C	x	1.1	48.2	7.4	75.5*[fluorescence artefact?]	97.1
O=C(NCCCn1ccnc1)Nc1cccc(Cl)c1	-7.9	1	-4.3	5.5	1.6	118.8
Cc1ccc(N=Cc2c(O)n(-c3ccc4c(c3)OCO4)c(=O)c3ccccc23)cc1	-3.2	1	34.1	8.7	68.7*	31.1
O=C1CC(c2ccc(F)cc2)Cc2nc(N3CCc4ccccc43)ncc21 (stereo not drawn)	x	1.2	24.5	5.6	22.5	203.5*[fluorescence artefact?]
SMILES	EphB4 ephrin blk	MT1-MMP txn act	ERb SRC1 inh	Calb biofilm kill	ERa SRC1 inh	ERa coact pot
Cc1[nH]n(-c2ccc([N+](=O)[O-])cc2)c(=O)c1C=NCCN1CCN(C(=O)c2cccc(F)c2)CC1	0.7	1.2	-0.1	-1.2	5.4	98.9
O=C(NCCCCNC(=O)c1ccc(Cl)s1)c1ccc(Cl)s1	0.1	1	6.8	9.4	3.6	155.3
O=C(CSc1nc2c(c(=O)n1-c1ccc(Br)cc1)SCC2)Nc1nccs1	-3.0	1.2	24.8	3.4	59.4*	152.2
Cc1cccc(Nc2nn3c(=O)c4ccccc4nc3s2)c1	-2.3	1.6	57.9*[fluorescence artefact?]	-2.2	66.0*[fluorescence artefact?]	221.0*[fluorescence artefact?]
C=C(C)COc1ccc(-c2nc(N)nc(C)c2Oc2ccccc2OC)c(O)c1	-5.2	1	59.4*[fluorescence artefact?]	6.2	29.5	285.5*[fluorescence artefact?]
CCOC(=O)c1ccc(N2C(=O)CC(N3CCC(Nc4ccc(F)cc4)CC3)C2=O)cc1 (stereo not drawn)	-13.1	1.3	-11.9	8.0	-1.2	94.2
O=C(CCCN1C(=O)CCC1=O)Nc1ccccc1F	0.6	1.1	-0.2	6.8	-0.8	82.7
c1ccc(OCCOCCN2CCOCC2)cc1	-3.1	1.1	-5.3	62.5*	-8.7	97.3
O=C(N/C=N/OCc1ccc(Cl)cc1Cl)NOCc1c(Cl)cccc1Cl	-2.1	x	30.3	11.3	26.3	213.0*
O=C1CCCC(O)=C1C=Nc1ccc(O)cc1	-4.4	0.9	-16.8	4.5	-25.0	93.3
COc1cc(NCCCCCCCN)c2ncccc2c1	3.8	0.9	39.0	6.0	77.6*[fluorescence artefact?]	38.0
CCOC(=O)C1CCN(C(=O)C2CCN(c3nc4ccc(OC)cc4s3)CC2)CC1	-2.6	1.1	91.0*[fluorescence artefact?]	6.8	-5.5	105.5
CCOC(=O)c1cnn(-c2sc(C(=O)OCC)c(C)c2C(=O)OCC)c1N	-6.7	1.5	64.4*[fluorescence artefact?]	-8.5	63.1*[fluorescence artefact?]	28.8
Cc1ccc(C(=O)N2CC3(C(C)C)CN(C(=O)c4ccc(C)cc4)CC(C(C)C)(C2)C3=O)cc1	1.3	1.1	12.8	-0.4	9.4	101.2
Cc1cc2n(n1)SC(Nc1cc(Cl)ccc1Cl)N2 (stereo not drawn)	-5.9	1.4	-4.0	3.4	-4.3	85.9
O=c1c2c3c(sc2n(CCN2CCCC2)c(=O)n1Cc1ccco1)CCCCC3	x	1	-11.7	9.3	-2.0	115.2
COc1ccc(C(=O)Nc2nc3cc(OC)c(OC)cc3c(=O)[nH]2)cc1	6.2	1	22.3	4.5	9.3	434.3*
CCc1cccc2c(C(=O)Cn3nnc(-c4ccc(OC)c(OC)c4)n3)c[nH]c12	11.8	1.1	26.9	-1.8	61.5*	103.4
Cc1noc(/C=C/c2ccco2)c1S(=O)(=O)N1CCC(C(=O)N2CCc3ccccc3C2)CC1	-4.7	1.2	31.6	5.6	22.9	99.5
COc1ccc(C(C)NC(=O)c2ccccc2)cc1 (stereo not drawn)	16.0*	1.2	-22.7	0.8	7.7	121.9
Cc1cc(C)c2[nH]c(=O)c(=O)[nH]c2c1	-3.3	1	-2.5	6.9	0.2	108.3
COC(=O)c1ccc(CSc2ccc3nnc(-c4cccc(F)c4)n3n2)o1	5.9	1.1	36.5	-5.4	-4.8	89.0
CCOc1ccccc1-c1nc(-c2ccc(NC(=O)Cc3ccc(OC)cc3)cc2)no1	-4.3	1.1	50.2*[fluorescence artefact?]	6.3	42.8	287.1*[fluorescence artefact?]
COc1ccc2c(c1)n([O-])c1c([n+]2=O)CCC1	x	1.1	50.9*	0.9	20.4	65.1
CCOC(=O)NC(CC(=O)O)c1ccc(OC)cc1 (stereo not drawn)	9.2	1	-8.4	8.4	-1.7	116.4
